# PubChem BioAssay AID800 (PCMD, 2007)
# Hit rate of the full screen: of about 220,000 compounds, about 650 (0.3%) were called active. What follows is part of a selection rich in actives, with near analogues and random picks from the rest. Unmarked numbers belong to inactive results. No stated cut-off is given here; in the data, active means inhibition above about 40%; inactive means the rest.
# Target: Coagulation factor XII (Homo sapiens) (UniProt P00748)
# Test: coagulation factor XIIa activity inhibition – biochemical, 1536-well, primary screen (AID 800);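 further: 0% = enzyme with no compound and 100% = blank without enzyme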
# Conditions: purified FXIIa, Boc-QGR-AMC fluorogenic substrate, 2 h; at 5 µM; active compounds read high
# Sequence of Coagulation factor XII (Homo sapiens) (P00748 20-372 limits assumed): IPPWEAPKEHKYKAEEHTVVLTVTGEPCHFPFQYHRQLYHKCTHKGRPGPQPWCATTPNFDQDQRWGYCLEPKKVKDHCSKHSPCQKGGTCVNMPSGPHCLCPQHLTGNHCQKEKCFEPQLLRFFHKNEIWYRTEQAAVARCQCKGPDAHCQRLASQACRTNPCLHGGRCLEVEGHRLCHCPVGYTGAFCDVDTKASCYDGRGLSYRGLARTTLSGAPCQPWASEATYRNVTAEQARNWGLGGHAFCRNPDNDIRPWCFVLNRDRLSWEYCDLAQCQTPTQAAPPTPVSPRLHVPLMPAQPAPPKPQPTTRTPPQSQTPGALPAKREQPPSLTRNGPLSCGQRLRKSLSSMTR
# Sequence of Coagulation factor XII (Homo sapiens) (P00748 373-615 limits assumed): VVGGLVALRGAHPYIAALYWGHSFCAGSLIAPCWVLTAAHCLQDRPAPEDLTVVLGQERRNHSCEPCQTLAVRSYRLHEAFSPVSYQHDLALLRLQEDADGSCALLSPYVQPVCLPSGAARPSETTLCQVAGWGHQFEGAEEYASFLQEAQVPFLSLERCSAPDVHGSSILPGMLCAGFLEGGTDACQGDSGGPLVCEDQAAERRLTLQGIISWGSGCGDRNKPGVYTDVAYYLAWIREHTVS
row,SMILES,inhibition
1,O=C(O)C1CCN(C(=O)c2cc(F)cc3c2OCOC3)CC1,4.37%
2,O=c1c2ccccc2cnn1Cc1n[nH]c(=S)n1-c1ccccc1F,4.28%
3,Nc1nnn(CC(=O)N/N=C/c2ccc(O)cc2)n1,16.2%
4,O=C(Cc1ccccc1)Nc1c(Cl)ccc2nsnc12,2.05%
5,O=C(N/N=C/c1cccc2cccnc12)[C@H]1C[C@@H]1c1ccccc1,8.29%
6,CC(C)(C)C(=O)Nc1c(Br)c(C2CC2)nn1-c1ccccc1,6.88%
7,Cc1ccc(SCc2c(C(=O)N/N=C/C3CC=CCC3)nnn2-c2nonc2N)cc1 (centres undefined),9.39%
8,CC1CC(C)(C)n2c(O)c(N=NC(N)=S)c3cccc1c32 (centres undefined),30.2%
9,O=C(Nc1ccc(F)cc1)c1cc2c(s1)CCCC2,8.77%
10,Cc1ccccc1Nc1c(-c2ccccc2)nc2ncccn12,5.54%
11,CSc1nc(C)nc(C2CC2)c1C#N,1.66%
12,Cc1ccc(C2=C/C(=C\c3cccnc3)C(=O)O2)cc1,10.9%
13,O=[N+]([O-])c1cc([N+](=O)[O-])c2cccnc2c1O,3.18%
14,CN(C)/C=C1\C=C(c2ccccc2)OC1=O,49.5% (active)
15,CCOC(=O)CSc1nc(C)c(Oc2ccc(Cl)cc2Cl)c(=O)[nH]1,10.3%
16,COc1ccc(CCNC(=O)CCn2c(=O)c3ccccc3n(CC(=O)NCC3CCCO3)c2=O)cc1OC (centres undefined),40% (active)
17,Cc1nn2c(NCCN(C)C)c3c(nc2c1-c1ccccc1)CCC3,10.3%
18,Cc1cccc(NC(=O)c2nc[nH]c2C(=O)NCC(=O)OCc2ccccc2)c1,7.76%
19,NC(=O)C1=C[C@@H](c2csc3ccccc23)C[C@@H](OCc2ccc(CO)cc2)O1,5.57%
20,CCN(CC)CCC(c1ccc2c(c1)OCO2)c1c(OC)cc(OC)c2c(-c3ccccc3)cc(=O)oc12 (centres undefined),8.45%
21,Cc1ccc(NNC(=O)c2cccs2)cc1Cl,8.48%
22,S=c1[nH]c2ccccc2c2ccccc12,2.88%

row,SMILES,inhibition
1,CSCC[C@H](NC(=O)NC1CCCC1)C(=O)O,0.35%
2,O=C(NCc1cccnc1)c1cnc2ccccc2n1,8.13%
3,CN(C)C(=O)c1coc2nc3ccccc3nc12,7.55%
4,CCOC(=O)c1nnn2c1nc(N1CCN(c3ccccc3)CC1)c1ccccc12,5.24%
5,O=C1CCC(=O)N(O)CCCCCNC(=O)CCC(=O)N(O)CCCCCNC(=O)CCC(=O)N(O)CCCCCN1,6.14%
6,CCc1ccc2nc(Nc3ncc(C(C)=O)c(C)n3)nc(C)c2c1,6.31%
7,CCc1cccc(CC)c1NC(=S)Nc1ccc2cn[nH]c2c1,10%
8,COC(=O)c1ccc(-c2noc(CN(Cc3ccccn3)CC3CCCO3)n2)cc1 (centres undefined),14.6%
9,COc1cc(OC)c2ccc(=O)oc2c1C(CCN1CCN(c2ccccc2)CC1)c1ccc2c(c1)OCO2 (centres undefined),7.95%
10,O=[N+]([O-])c1ccc2nc(-c3ccccn3)[nH]c2c1,5.76%
11,COc1ccc2oc(N)c(C=O)c(=O)c2c1,8.71%
12,Nc1nnc(SCC(=O)NC2CCCc3ccccc32)s1 (centres undefined),-2.74%
13,COC(=O)c1ccc(Oc2nc(Nc3ccc(F)cc3)nc(N3CCCC3)n2)cc1,-2.89%
14,O=C(CS(=O)(=O)c1cn(Cc2cccc(F)c2)c2ccccc12)N1CCCCC1,14.4%
15,CN(Cc1ccccn1)Cc1nc(-c2ccc(Cl)cc2)no1,103% (active)
16,CCOc1cc(CN2CCN(C(=O)CC(C)C)CC2)ccc1OC,-3.42%
17,COc1ccc(CCNC(=O)Cn2c(=O)n(CC3CCCO3)c(=O)c3ccccc32)cc1OC (centres undefined),-8.44%
18,CC(C)S(=O)(=O)c1csc(NC(=O)Nc2ccc(Cl)cc2)c1Cl,6.02%
19,C/C(=N/Nc1nc(-c2ccccc2)c(CC(=O)O)s1)c1ccccc1,10.1%
20,Cc1ccc(S(=O)(=O)NC(=O)N2CCCN(Cc3ccc(F)cc3)CC2)cc1,3.56%
21,CCOC(=O)c1c(N)sc2c1CCCC2=O,5.97%
22,Cc1nc(C(=O)NCc2ccccc2)sc1C1(C)CC(c2cccnc2)=NO1 (centres undefined),6.55%

row,SMILES,inhibition
1,O=C(Nc1ccc(N2CCN(C(=O)c3ccccc3)CC2)c(Cl)c1)c1ncn[nH]1,7.54%
2,COC(=O)[C@H](Cc1ccccc1)NC(=O)Nc1ccc(OC)cc1,4.58%
3,O=C(Nc1cccc(S(=O)(=O)NC2=NCCC2)c1)C1CCCCC1,14.4%
4,CSCC[C@H](NC(=O)CCCn1nnc2ccccc2c1=O)C(=O)O,4.87%
5,CCOC(=O)c1c(NC(=O)c2ccc(Br)o2)sc2c1CCCC2,44% (active)
6,O=C(NCc1ccc2c(c1)OCO2)c1sccc1Br,8.69%
7,COC(C[C@@H](O)[C@H](C)[C@H](O)COCc1ccccc1)OC,4.52%
8,Cc1cccc(NC(=O)c2ccc3ccccc3n2)n1,16%
9,O=C(O)C(F)(F)C(NCc1ccccc1)c1ccccc1 (centres undefined),18.5%
10,O=C(COC(=O)CCc1nc2ccccc2c(=O)[nH]1)Nc1ccc(N2CCOCC2)cc1,1.95%
11,Cc1cccc(NC(=O)c2cc(N3C(=O)CCC3=O)ccc2Cl)n1,50.5% (active)
12,NC(=O)CC(NC(=O)Cc1cccc2ccccc12)c1ccc(NCc2cc(F)ccc2F)c([N+](=O)[O-])c1 (centres undefined),3.78%
13,Cc1[nH]n(C)c(=O)c1C(=O)c1c(-c2c(Cl)cccc2Cl)noc1C,2.28%
14,Cc1cc(NC(=O)c2cccc(N3C(=O)CCC3=O)c2)no1,16.7%
15,Cc1cc(Cl)ccc1NNC(=O)c1snnc1C,7.13%
16,CC(C)C(=O)N1CCC2(CC1)Oc1ccc(F)cc1C(=O)C21CC(c2ccccc2)=NO1 (centres undefined),8.49%
17,COc1cccc(Nc2nnc(SCC(=O)N3CC(=O)Nc4ccccc43)s2)c1,5.5%
18,CCc1nnc(NC(=O)CCC(=O)O)s1,13.2%
19,O=c1cc(CCl)nc2scc(-c3ccccc3)n12,6.87%
20,COc1ccc(C2/C=C\CN(S(=O)(=O)c3cccs3)CC(=O)N2Cc2ccc(F)cc2)cc1 (centres undefined),9.45%
